Measurements: PubChem BioAssay (NCI)
About 83,000 compounds went through this panel and 20% of them were active in at least one assay; those are over-represented in the sample as a whole.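 A percent growth of 40 corresponds to 60% growth inhibition; 0 means no net growth; -100 means all cells died. Active threshold: below 10.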 Values without a mark were called inactive. Active and inactive are the calls of the source.

The compounds below were run on M14 melanoma (assay: NCI-60 one-dose screen, 48 h (100 = growth as untreated, 0 = no growth, -100 = all killed)). Conditions: 10 µM unless noted.

SMILES	growth
CNc1sc(S(=O)(=O)NC)nc1S(=O)(=O)c1ccc(C)cc1	101%
COc1cccc(N2CCN(C3=C(Cl)C(=O)c4ncccc4C3=O)CC2)c1	81.7%
O=C1[C@@H]2Cc3c([nH]c4ccccc34)[C@@H](c3ccc(Cl)cc3)N2C(=O)CN1C1CCN(Cc2ccccc2)CC1	7.82% (active)
CC(=O)OCCCCN1C=C/C(=C\C(=O)n2ccc3ccccc32)c2ccccc21	101%
CN1CCN(c2ccc(Nc3nc(NCCNS(=O)(=O)c4ccc5ccccc5c4)c4sccc4n3)cc2)CC1	-82.6% (active)
CC1=C(C)C(=O)C(Nc2ccc3c(c2)OCCO3)=C(Br)C1=O	106%
C=C(C)[C@@H]1CC[C@]2(C(=O)NC3CCCCC3)CC[C@]3(C)[C@H](CC[C@@H]4[C@@]5(C)CC[C@H](N)C(C)(C)[C@@H]5CC[C@]43C)[C@@H]12	103%
CCOC(=O)c1c(NC(=O)c2ccc(C(F)(F)F)cc2)sc2c3c(ccc12)OCN(C)C3	30.1%
C#CCN(C)CCCOc1ccc(NCc2ccc(/C=C/C(=O)NO)cc2)cc1Cl	0.456% (active)
COc1cc(/C=N\NC(=O)c2ccc3nc(-c4ccc(Br)cc4)[nH]c3c2)cc(OC)c1OC	38.3%
C=C1CCc2nc(SCC(=O)O)ccc2N1	94.8%
CN1CCC[C@]2(C)[C@H]3CC[C@@H]4[C@@H]5[C@H]6OC[C@@]5(CCC6(C)C)CC[C@@]4(C)[C@]3(C)CC[C@H]2C1(C)C	97.9%
C=C(C=O)[C@@H]1CC[C@]2(C(=O)O)CC[C@]3(C)C(CC[C@@H]4[C@@](C)(CCC#N)[C@H](C(=C)C=O)CC[C@]43C)[C@@H]12 (stereo partly drawn)	13.2%
NCCNC(=O)c1cccc(COc2ccccc2NC(=O)c2cc(Cl)c(Cl)[nH]2)c1	101%
COc1ccc(C2c3[nH]c4ccc(Cl)cc4c3CCN2c2oc(CO)nc2C#N)cc1 (stereo not drawn)	53.5%
CN(C)c1ccc(-c2cc(-c3c[nH]c4ccccc34)nc(N)c2C#N)cc1	-27.1% (active)
COc1ccccc1/C=C1\Oc2ccc(O)c(O)c2C1=O	95.4%

SMILES	growth
CCCCCc1ccc(S(=O)(=O)Nc2cc(-c3csc(N)n3)ccc2OC)cc1	103%
O=C(O)c1ccc(-n2c(=O)n(-c3cccc(C(F)(F)F)c3)c(=O)c3cc(-c4ccc(F)cc4F)ccc32)cc1	18.6%
Nn1c(=O)n(-c2cccc(C(F)(F)F)c2)c(=O)c2cc(-c3ccc(F)cc3F)ccc21	17.1%
CCCCN1C(=O)/C(=c2\sc3n(c2=O)C2C(NN=3)N(CC)C(=O)N2CC)c2cc(C)ccc21 (stereo not drawn)	107%
CC(C)[C@H]1c2[nH]c3ccccc3c2C[C@H]2C(=O)N(CCCCCCC(=O)NO)CC(=O)N12	82.2%
O=C(N/N=C\c1ccc(F)cc1)c1ccc2nc(-c3ccc(Br)cc3)[nH]c2c1	18.8%
NC1[C@H]2CN(c3cnc(C(=O)Nc4cc(F)cc5cccnc45)cn3)C[C@@H]12 (stereo partly drawn)	79.3%
Cc1ccsc1[C@H]1c2[nH]c3ccccc3c2C[C@H]2C(=O)N(CCCCCCC(=O)NO)CC(=O)N12	86.4%
CC(=O)N(O)CCCCCNC(=O)CCC(=O)N(O)CCCCCNC(=O)CCC(=O)N(O)CCCCCN(CCCCCCCCCC[P+](c1ccccc1)(c1ccccc1)c1ccccc1)CCCCCCCCCC[P+](c1ccccc1)(c1ccccc1)c1ccccc1	11%
O=c1nc(Nc2ccc([N+](=O)[O-])cc2O)sc2ccccc12	17.5%
Cc1cc2nc(C(Cl)Cl)nc(-c3ccc(S(=O)(=O)N(C)C)cc3)n2n1	37.1%
C/C(CC1(O)C(=O)Nc2ccccc21)=N\O (stereo not drawn)	97.9%
C[C@]12CC[C@H]3[C@@H](CC=C4C[C@@H](O)CC[C@@]43C)[C@@H]1CC[C@@H]2[C@](C)(O)CCc1cccnc1	85.6%
O=C(CSc1nnc(-c2cccs2)n1-c1ccccc1)Nc1ccccc1F	74.7%
CC(=C(c1ccc(OCCCN(C)C)cc1)c1ccc(OCCCN(C)C)cc1)c1ccc(Cl)cc1	92.7%
O=C(CSc1nc2ccccc2c(=O)n1-c1ccc(Cl)c(Cl)c1)Nc1ccc(S(=O)(=O)Nc2ccc(Cl)nn2)cc1	86.2%
